Screening results (PubChem)
The list is not random: actives were taken first. Their share in the collection is about 3.2%.
DENV2 CPE: protects cells from dengue virus 2 cytopathic effect; DENV2-infected cells, cytopathic effect rescue, plate reader; CPE inhibition, % at 9.99 µM; 350,000 tested, 1.7% active; AID 651640; in the data active = CPE inhibition above about 20%, passing the limit was not always enough; inconclusive = no clear call, values can overlap the other calls; tested in BHK-21 cells;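 note: 0% = median of neutral control wells and 100% = median of positive control wells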
rRNA inh HTS: inhibitors of bacterial rRNA selective over humanized ribosomes. E. coli WT GFP vs humanized-ribosome RFP mutants, fluorescence, 24 h; hits give low values; DMSO median 0, no signal -100. GFP signal change (wild-type ribosome), % (test concentration not listed). 350,000 tested, 1.6% active. AID 720706;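 active = significant combined selectivity score with lowered wild-type GFP, culture density cut under 30%, mutant RFP and density less affected; inactive = any of these conditions unmet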
ERAP1 HTS inh: inhibitors of human ERAP1 aminopeptidase | Q9NZ08 | recombinant ERAP1, Leu-AMC fluorescence, 60 min | inhibition, % at 10.7 µM | 340,000 tested, 0.15% active | AID 652197;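 active = mean replicate inhibition of at least 30%, or all replicates individually reaching that 30% level; inactive = mean below 30% and not every replicate reaching it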;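 note: 0% = neutral control wells and 100% = L-leucinethiol positive control wells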
Target sequence (Q9NZ08 whole entry, looked up): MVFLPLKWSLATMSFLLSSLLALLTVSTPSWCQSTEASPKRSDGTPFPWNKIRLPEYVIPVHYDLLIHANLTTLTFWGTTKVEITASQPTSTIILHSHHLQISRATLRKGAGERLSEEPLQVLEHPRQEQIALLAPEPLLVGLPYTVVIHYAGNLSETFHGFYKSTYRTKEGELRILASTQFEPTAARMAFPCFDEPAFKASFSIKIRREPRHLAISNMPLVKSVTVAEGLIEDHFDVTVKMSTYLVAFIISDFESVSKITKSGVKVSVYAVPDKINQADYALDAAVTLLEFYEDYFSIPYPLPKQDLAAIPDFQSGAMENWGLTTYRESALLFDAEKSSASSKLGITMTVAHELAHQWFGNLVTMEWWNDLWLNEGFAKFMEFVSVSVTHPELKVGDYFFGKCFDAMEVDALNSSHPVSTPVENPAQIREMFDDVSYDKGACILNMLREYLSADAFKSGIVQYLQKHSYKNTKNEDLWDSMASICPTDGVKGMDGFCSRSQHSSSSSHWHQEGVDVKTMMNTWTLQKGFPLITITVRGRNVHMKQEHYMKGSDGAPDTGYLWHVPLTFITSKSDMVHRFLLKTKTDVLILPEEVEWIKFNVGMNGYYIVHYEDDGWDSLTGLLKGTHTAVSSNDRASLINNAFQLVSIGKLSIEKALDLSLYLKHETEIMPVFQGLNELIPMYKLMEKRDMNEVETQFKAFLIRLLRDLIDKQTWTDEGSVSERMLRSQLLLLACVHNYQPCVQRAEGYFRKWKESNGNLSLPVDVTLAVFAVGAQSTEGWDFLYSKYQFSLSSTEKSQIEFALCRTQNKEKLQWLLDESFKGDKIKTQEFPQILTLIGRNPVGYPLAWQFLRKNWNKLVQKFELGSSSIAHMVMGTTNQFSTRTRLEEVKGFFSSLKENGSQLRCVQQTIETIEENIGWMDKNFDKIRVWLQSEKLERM
PGC1a acetyl inh: modulators of PGC1a acetylation | U2OS PGC1a acetylation, AlphaScreen anti-acetyl-lysine; with virally co-expressed GCN5 acetyltransferase | inhibition, % at 15.6 µM | 350,000 tested, 0.17% active | AID 651687;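 active = every replicate shows inhibition of at least 40%; inconclusive = mean inhibition at least 40% but some replicate below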;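 note: 0% = neutral control wells and 100% = positive control wells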
CaV13 FRET inh: Disruptors of the CACNA1D IQ motif to Ca2+-dependent inactivation inhibitor domain association, primary screening, Förster resonance energy transfer in intact living …; HEK cells, CFP/YFP FRET ICDI-IQ, plate reader, 10 min; percent FRET-ratio fall versus neutral wells; inhibition, % at 12.3 µM; 340,000 tested, 0.098% active; AID 743397;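 active = mean replicate inhibition of at least 30% and at least 1% of replicates passing that level; inconclusive = only one of the two criteria is met; inactive = neither criterion is met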;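 note: 0% = median of the neutral control wells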
GSIS activator: GLuc luminescence reporter in INS-1E cells, primary screen for activators of glucose-dependent secretion of insulin | activation, % at 16.6 µM | 370,000 tested, 0.61% active | INS-1E GLuc reporter insulin secretion, 2-3 h;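 active = lowest replicate activation of at least 40%, so every replicate reaches that level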;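 note: 0% = median of neutral control wells and 100% = median of IBMX positive control wells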
AID977621: wild-type E. coli growth inhibition versus H69 humanized strain – H69 mutant RFP, wild-type GFP, cherry-pick, dose response; shares compounds with rRNA inh HTS; activity change, negative = inhibition at 50 µM; fluorescence, 24 h; AID 977621; 1,900 tested, under 10 active;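 active = Wild-type ribosome reporter drop at least double the humanized mutant ribosome reporter drop, growth loss under a set limit; inconclusive = no clear call, values can overlap the other calls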;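 note: wild-type GFP and H69 mutant RFP strains grown together 50/50 in each well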
AID977628: growth of wild-type and h24-humanized E. coli strains – h24 mutant RFP vs wild-type GFP, cherry-pick, dose response | shares compounds with rRNA inh HTS | E. coli WT GFP strain growth, fluorescence, 24 h | activity change, negative = inhibition at 50 µM | 1,900 tested, under 10 active | AID 977628;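 active = compound lowering the normal-ribosome reporter at least twice as much as the humanized-ribosome reporter, growth loss under a set limit; inconclusive = no clear call, values can overlap the other calls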;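 note: wild-type GFP and h24 humanized RFP strains co-cultured 1 to 1 per well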
The depositor's hits bear a star; ! = repeats disagree.

Results for CCOC(=O)C1NN=C(C(=O)c2ccccc2)C1c1ccc(OC)cc1 (stereo unspecified) ?
DENV2 CPE: 3; rRNA inh HTS: -25*; ERAP1 HTS inh: 10; PGC1a acetyl inh: -13; CaV13 FRET inh: -4; GSIS activator: 10; AID977621: -9; AID977628: -6.3

How did Cc1ccc(-n2c(SCC(N)=O)nnc2-c2cnccn2)cc1 do in these assays?
DENV2 CPE: 4; rRNA inh HTS: -25*; ERAP1 HTS inh: -1; PGC1a acetyl inh: 5; CaV13 FRET inh: -12; GSIS activator: 18; AID977621: -2.2; AID977628: inconclusive

What do the screens show for `O=C(O)CC(CC(=O)Nc1ccc(Oc2ccccc2)cc1)c1ccccc1` (stereo unspecified)?
DENV2 CPE: -8; rRNA inh HTS: -27*; ERAP1 HTS inh: -8; CaV13 FRET inh: -5; GSIS activator: 7; AID977621: -19; AID977628: -23

Results for Cc1ccc(CC2C(=O)N(c3cc(Cl)ccn3)C(=O)C2C)cc1 (stereo unspecified) ?
DENV2 CPE: inconclusive; rRNA inh HTS: -20*; ERAP1 HTS inh: -1; CaV13 FRET inh: -5; GSIS activator: -24; AID977621: -20; AID977628: inconclusive

How did Cc1cccc(N2CCN(C(C(=O)NCc3ccccc3)c3ccco3)CC2)c1C (stereo unspecified) do in these assays?
DENV2 CPE: 3; rRNA inh HTS: -39; GSIS activator: -3

What do the screens show for `O=C(Nc1cccc(Oc2ccc3c(c2)C(=O)NC3=O)c1)c1cccs1`?
DENV2 CPE: 7; rRNA inh HTS: -30*; ERAP1 HTS inh: -7; GSIS activator: 1; AID977621: -4.3

What do the screens show for `C[C@@H]1CCCCO[C@@H](CN(C)S(=O)(=O)c2ccccc2)[C@H](C)CN([C@@H](C)CO)C(=O)c2cc(NC(=O)C3CCCCC3)ccc2O1`?
DENV2 CPE: -8; rRNA inh HTS: -1; ERAP1 HTS inh: -1; PGC1a acetyl inh: -6; GSIS activator: -2

What do the screens show for `COc1ccc(C2=Nc3ccccc3NC(=O)C2N(CCCn2ccnc2)C(=O)c2cccc(S(C)(=O)=O)c2)cc1` (stereo unspecified)?
DENV2 CPE: 3; rRNA inh HTS: 6; ERAP1 HTS inh: -2; PGC1a acetyl inh: -8; CaV13 FRET inh: -4; GSIS activator: -6

Results for C=CCn1c(SCC(=O)N2CCCC2=O)nc2sc(CC)cc2c1=O ?
DENV2 CPE: 11; rRNA inh HTS: -23*; ERAP1 HTS inh: -2; PGC1a acetyl inh: 11; CaV13 FRET inh: -14; GSIS activator: -35; AID977621: -18; AID977628: inconclusive

How did C[C@H](CO)N1C[C@H](C)[C@@H](CN(C)S(=O)(=O)c2cccs2)OCCCC[C@H](C)Oc2ccc(NC(=O)Nc3cccc4ccccc34)cc2C1=O do in these assays?
DENV2 CPE: -6; rRNA inh HTS: -3; PGC1a acetyl inh: -18; GSIS activator: 5

What do the screens show for `CCOc1ccccc1C1NC(=O)NC(C)=C1C(=O)OCc1ccccc1` (stereo unspecified)?
DENV2 CPE: -3; rRNA inh HTS: -22; ERAP1 HTS inh: 0; PGC1a acetyl inh: 4; CaV13 FRET inh: -2; GSIS activator: -6

How did CC(CCc1ccccc1)NC(=O)CNC(=O)COc1ccccc1 (stereo unspecified) do in these assays?
DENV2 CPE: 1; rRNA inh HTS: -14*; ERAP1 HTS inh: -3; PGC1a acetyl inh: -1; CaV13 FRET inh: 0; AID977621: -15

How did O=C(CCN1CCCCC1)NCC[C@@H]1CC[C@H](NC(=O)Cc2cccnc2)[C@H](CO)O1 do in these assays?
rRNA inh HTS: -2; PGC1a acetyl inh: 8; GSIS activator: 2

Results for C=CCSc1cc(C)nc2c(-c3ccccc3)c(C)nn12 ?
DENV2 CPE: 3; rRNA inh HTS: -38*; ERAP1 HTS inh: 3; PGC1a acetyl inh: 0; CaV13 FRET inh: -9; GSIS activator: 3; AID977621: -7.6; AID977628: -4.8

What do the screens show for `Cc1ccc(NS(=O)(=O)c2ccc3c(c2)CCC(=O)N3)cc1C`?
DENV2 CPE: -5; rRNA inh HTS: -23*!; ERAP1 HTS inh: 10; PGC1a acetyl inh: 1; CaV13 FRET inh: -6; GSIS activator: -5; AID977621: -3.4; AID977628: inconclusive

How did COc1ccc(-c2cnc3c(c2)C(=O)N([C@H](C)CO)C[C@H](C)[C@H](CN(C)C(=O)C2CC2)O3)cc1 do in these assays?
rRNA inh HTS: 5; PGC1a acetyl inh: -3; GSIS activator: 0

Results for COc1ccc(-c2noc(CCc3ccccc3)n2)cc1 ?
DENV2 CPE: -7; rRNA inh HTS: -20*; ERAP1 HTS inh: 2; PGC1a acetyl inh: -1; CaV13 FRET inh: -3; GSIS activator: -6; AID977621: -0.82; AID977628: -1.8

What do the screens show for `Cc1ccccc1-n1c([C@@H]2C[C@H]2c2ccccc2)n[nH]c1=S`?
DENV2 CPE: 1; rRNA inh HTS: -28*; ERAP1 HTS inh: 5; PGC1a acetyl inh: 11; CaV13 FRET inh: -5; GSIS activator: 17; AID977621: -18; AID977628: -4.5

Results for Cc1cc(Cl)c2oc(C(=O)N(C)CCCN3CCOCC3)c(C)c2c1 ?
DENV2 CPE: 8; rRNA inh HTS: -7; ERAP1 HTS inh: -1; CaV13 FRET inh: -6; GSIS activator: 10

How did CN1N=C2c3ccccc3CCC2C1c1ccc(F)cc1 (stereo unspecified) do in these assays?
DENV2 CPE: -2; rRNA inh HTS: -16*; ERAP1 HTS inh: -5; PGC1a acetyl inh: 8; CaV13 FRET inh: -21; GSIS activator: 22; AID977621: -9.4; AID977628: inconclusive

Results for Cc1onc(-c2c(F)cccc2Cl)c1C(=O)c1ccccc1O ?
DENV2 CPE: 0; rRNA inh HTS: -42*; ERAP1 HTS inh: 3; PGC1a acetyl inh: 0; CaV13 FRET inh: -15; GSIS activator: 6; AID977621: -10; AID977628: inconclusive

How did Cc1noc(C)c1NC(=O)N(C)C[C@H]1Oc2c(NS(=O)(=O)c3ccccc3)cccc2C(=O)N([C@H](C)CO)C[C@@H]1C do in these assays?
DENV2 CPE: -5; rRNA inh HTS: -3; ERAP1 HTS inh: -3; PGC1a acetyl inh: 5; GSIS activator: 8

Results for COc1ccc(Cl)cc1NC(=O)C1Cc2ccccc2CN1S(C)(=O)=O (stereo unspecified) ?
DENV2 CPE: 9; rRNA inh HTS: -20*; ERAP1 HTS inh: 2; PGC1a acetyl inh: 6; CaV13 FRET inh: -7; GSIS activator: 12; AID977628: -19
